# Test results: the supplement of paper PMC3334620
# Whole data set: some 33,000 sequences, median “E-score (-0.5 to 0.5)” near -0.0034, cut for the highest 2% near 0.25. The list comes from a sample in which the highest values are over-represented; it also holds similar and randomly drawn sequences.
# Target: T1, Yap3 (UniProt P38749)
# T1 sequence: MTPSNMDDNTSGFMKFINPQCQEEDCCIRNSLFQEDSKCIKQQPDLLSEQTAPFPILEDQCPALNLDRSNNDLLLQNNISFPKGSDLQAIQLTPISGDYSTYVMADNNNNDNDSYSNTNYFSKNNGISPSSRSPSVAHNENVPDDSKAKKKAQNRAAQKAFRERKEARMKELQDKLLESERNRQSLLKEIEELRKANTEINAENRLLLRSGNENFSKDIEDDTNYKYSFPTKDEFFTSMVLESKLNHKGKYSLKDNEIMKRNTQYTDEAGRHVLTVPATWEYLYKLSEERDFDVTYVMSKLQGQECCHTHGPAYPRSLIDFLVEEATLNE
# Assay: PBM E-score (8-mer binding enrichment) (E-score (-0.5 to 0.5)); higher = stronger / more preferred TF binding
# Conditions: protein concentration: 100 nM; construct: GST-full length
# Method: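 Universal 'all 10-mer' protein binding microarrays (Agilent AMADID 015681) probed with GST-tagged S. cerevisiae TFs (full-length or DBD) made by in vitro transcription/translation (PURExpress), about 100-200 nM. Bound TF was detected with fluorescent anti-GST. Each ungapped 8-mer (which stands for itself and its reverse complement) is scored by the PBM enrichment score (E-score), a modified Wilcoxon-Mann-Whitney statistic from -0.5 to +0.5, computed with the Universal PBM Analysis Suite. Scale: above 0.35 generally sequence-specific binding.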
row,Sequence,PBM E-score
1,CATATAAG,0.113
2,ACATGTAA,0.184
3,AAAAATAA,0.25
4,TATATGGA,0.108
5,ATAGAGCA,0.0256
6,GCATACGA,-0.062
7,CCACTTAA,-0.071
8,ACATCCTC,-0.0125
9,ACACTAAA,0.261
10,AATGATAG,0.172
11,GTTATATA,0.224
12,CATTACTA,0.292
13,AAAAACTC,0.072
14,CGAGAGTA,0.0233
15,GATTATTA,0.198
16,CCAGTGTC,-0.1
17,ACTATTAA,0.123
18,ATTTTCTC,0.0752
19,GCGACAAA,0.0655
20,ATCGAGTC,-0.0569
21,GTAACAGA,0.105
22,GTCTAGCA,0.0493
23,GAGAGAAA,0.0853
24,ACGCGAAT,0.106
25,AATTATCT,0.237

row,Sequence,PBM E-score
1,CCCCATCC,-0.233
2,ATAAATAC,0.325
3,AAAATATG,0.256
4,GACTAATC,0.175
5,TACGTAAA,0.319
6,ATCCGTTA,0.284
7,CGACAGGA,0.0296
8,CGTTTCCA,0.105
9,AGATCCTA,0.0833
10,AGTAATCC,0.102
11,ATCAGCTC,0.00619
12,ATAATTTC,0.17
13,CAGAACTG,0.157
14,CATAGCAC,0.0592
15,AACATTAC,0.149
16,ATCTGCCG,0.101
17,AACAACAC,0.303
18,ATTTATAA,0.273
19,AAATGAGT,0.23
20,ATTGCAAA,0.0883
21,ATTTTACG,0.309
22,GACACTAA,0.064
23,GATTTGGA,-0.0207
24,AATAGTAC,0.0612
25,AATATAAT,0.179

row,Sequence,PBM E-score
1,ATTACCGG,-0.0144
2,GGGTAAAA,0.258
3,CCTGGTGC,-0.102
4,GCAGTGAA,0.225
5,CGCTCACC,-0.0419
6,AAGACAAG,0.045
7,AACTATAC,0.0711
8,CAACAGGG,-0.116
9,ATATGATC,0.294
10,AGTGAGTA,0.271
11,GATATATC,0.133
12,ATACAAAA,0.284
13,CACGCTAA,0.0663
14,GTATATCA,0.0881
15,CATTATCG,0.129
16,GACTGCAA,-0.0662
17,AGTTTATA,0.205
18,GCGCGCGC,0.29
19,CAAATGAC,0.0524
20,GTTTACCA,0.107
21,CGTTGAAC,-0.07
22,ACATAATC,0.293
23,AATAATCA,0.11
24,TACGGATA,0.0129
25,ACCAAAAC,0.104

row,Sequence,PBM E-score
1,ACAATTAG,-0.0417
2,ATACATCA,0.207
3,ACCCTTTA,0.101
4,ATTGTCTG,0.11
5,ATATTTGA,0.149
6,AATAACAG,0.149
7,CGACTCCG,-0.24
8,CGGAGCAG,-0.191
9,ACATAACT,0.192
10,TGGTATAA,0.268
11,GACAAATC,0.175
12,AGTGAAGG,0.0123
13,ACCTAATC,0.245
14,GATAACAA,0.0894
15,CTTAGTAA,0.429
16,AATAGCTA,0.0193
17,ATAAAGTA,0.286
18,GAATAGAA,0.125
19,CTCTTTGC,0.00066
20,ACTAAATA,0.29
21,ATACGTAT,0.296
22,ACTAATAG,0.244
23,ACCTAGTA,-0.119
24,GATAGAAA,0.187
25,AAGAATCC,-0.111

row,Sequence,PBM E-score
1,GATACTAC,0.0824
2,AGATTACG,0.213
3,AGGTATAA,0.0868
4,ACAAGTAA,0.0548
5,GATTAATA,0.367
6,GTTTAATA,0.272
7,CAATTATG,0.214
8,AACTTTTC,0.0947
9,ATCCATAA,0.258
10,AGAAAGAA,0.0357
11,CGATGGCA,-0.145
12,CACCACAC,0.096
13,ACCAAATG,0.0905
14,GCGTCTCC,-0.0737
15,AATTATCA,0.288
16,GCAATGTA,0.0481
17,GGTAATCA,0.189
18,CATGATTA,0.28
19,AATGTAAT,0.253
20,CATGATTC,0.0254
21,GATTTTAC,0.161
22,AATTATTG,0.195
23,ACAACGCG,0.0663
24,GCACTAAA,0.179
25,GACTAAAA,0.0994

row,Sequence,PBM E-score
1,ACACGGAA,0.0309
2,CAAATAAG,-0.0581
3,CGGTAATA,0.202
4,GAATGGAA,0.131
5,CTATCTTA,0.126
6,AATTGGAG,-0.0503
7,CGGTATAA,0.18
8,ATATAGTA,0.264
9,CACCCGAA,0.0804
10,AATGAGAC,-0.0964
11,CTGTGATA,-0.106
12,AGATCTAT,-0.115
13,ATTACTCA,0.299
14,GAATATTC,0.194
15,ATAATACG,0.292
16,TATAATAA,0.287
17,TAATACAA,0.279
18,CGATATTC,0.0953
19,ACATAATA,0.353
20,AAATTACG,0.172
21,CTTATTAC,0.251
22,GCAATCCA,0.0882
23,AGCCCAGA,-0.0938
24,GTAATTCA,0.177
25,ATTTAGTA,0.289

row,Sequence,PBM E-score
1,GACAAGAA,0.127
2,GGACCAAC,-0.182
3,TAATAAGA,0.136
4,ATTTGATC,-0.0998
5,CTAGTATC,0.0604
6,TTAAATAA,0.155
7,TGATATAA,0.108
8,CCACCCAA,-0.0309
9,CTGACTAC,-0.0607
10,AAAATATA,0.19
11,AACAGTCG,-0.0471
12,CAAATCTC,0.0919
13,ACGTAGTG,0.0166
14,AGTATATC,0.0292
15,AATTTATA,0.294
16,CTATACTA,0.16
17,AGTTTTCC,0.0722
18,CGGCCCAG,-0.332
19,ATATGGAG,0.264
20,ATATTTAC,0.208
21,CATTAAAA,0.281
22,ATGCGCAC,0.0993
